# Measured values as given in the supplement of paper PMC6992640.
# ± gives the standard deviation of the averaged measurements.
# Assays:
# Experiment in all cases: cell viability (% of vehicle); higher = less cytotoxic
# Settings in all cases: 10 µM; 72 h
# HCI01 = tested on: HCI01 (cells of a triple-negative basal-like breast cancer xenograft)
# HCI03 = tested on: HCI03 (cells of an ER-positive luminal breast cancer xenograft)
# HCI09 = tested on: HCI09 (cells of a triple-negative luminal androgen receptor type breast cancer xenograft)
# HCI11 = tested on: HCI11 (cells of an ER-positive luminal breast cancer xenograft)
# HCI13 = tested on: HCI13 (cells of an ER-positive luminal breast cancer xenograft)
# HCI16 = tested on: HCI16 (cells of a triple-negative basal-like breast cancer xenograft)
# UCD52 = tested on: UCD52 (cells of a triple-negative basal-like breast cancer xenograft)
# WHIM2 = tested on: WHIM2 (cells of a triple-negative basal-like breast cancer xenograft)
# WHIM30 = tested on: WHIM30 (cells of a triple-negative basal-like breast cancer xenograft)
# 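Also: PDX cells carrying CMV promoter-driven luciferase, viability read as total photon flux per second by IVIS imaging following D-luciferin, vehicle control 0.1% DMSO.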
Compound,cell viability (HCI01),cell viability (HCI03),cell viability (HCI09),cell viability (HCI11),cell viability (HCI13),cell viability (HCI16),cell viability (UCD52),cell viability (WHIM2),cell viability (WHIM30)
N#Cc1ccc(C(c2ccc(C#N)cc2)n2cncn2)cc1 [Letrozole],111 ± 7.6,99.1,98.4 ± 3.9,102,88.2 ± 5.6,99.1,126 ± 15,73.7 ± 21,126 ± 8.4
O=C1OC(C(O)CO)C([O-])=C1O.[Na+] (centres undefined) [Sodium ascorbate],94.7 ± 14,87,90.3 ± 1.3,87,52 ± 6.5,92.3,77.3 ± 8.9,115 ± 31,120 ± 3
CN1CCN(c2c(F)cc3c(=O)c(C(=O)O)cn4c3c2OCN4C)CC1 [Marbofloxacin],99.12 ± 0.67,99.3,69.9 ± 9,138,129 ± 17,114,136 ± 18,75.5 ± 2.6,148 ± 30
COc1ccccc1OCC(O)COC(N)=O (centres undefined) [Methyocarbamol],148 ± 10,132,144 ± 44,108,109 ± 3.5,111,104 ± 8.4,104 ± 27,134 ± 2.3
CCCCc1ncc(C=C(Cc2cccs2)C(=O)O)n1Cc1ccc(C(=O)O)cc1.CS(=O)(=O)O [Eprosartan Mesylate],156 ± 27,129,106 ± 17,120,108 ± 12,134,124 ± 9.7,123 ± 9.3,198 ± 22
Cc1cccc(N(C)C(=S)Oc2ccc3ccccc3c2)c1 [Tolnaftate],113 ± 28,140,72.7 ± 30,95.2,96.2 ± 8.2,108,71.2 ± 2.5,91.6 ± 8.1,131 ± 9.2
CC#CC1(O)CCC2C3CCC4=CC(=O)CCC4=C3C(c3ccc(N(C)C)cc3)CC21C (centres undefined) [Mifepristone],113 ± 13,99.2,72.6 ± 18,73.5,47.5 ± 0.63,89.3,73.3 ± 6.9,89.7 ± 2.1,93.3 ± 3
"CC(=O)N1CCN(c2ccc(OCC3COC(Cn4ccnc4)(c4ccc(Cl)cc4Cl)O3)cc2)CC1 (single isomer, unassigned; (+)) [(+)-Ketoconazole]",151 ± 55,119,29.5 ± 5.5,87.9,98.9 ± 9.7,103,44.6 ± 2.7,134 ± 9.5,94.8 ± 11
CC(Cn1cnc2c(N)ncnc21)OCP(=O)(O)O (centres undefined) [Tenofovir],89.1 ± 9.4,123,103 ± 15,106,112 ± 11,116,90.6 ± 6.9,99.3 ± 14,121.3 ± 1.2
CN(C)c1cc(NC(=O)CNC(C)(C)C)c(O)c2c1CC1CC3C(N(C)C)C(=O)C(C(N)=O)=C(O)C3(O)C(=O)C1=C2O (centres undefined) [Tigecycline],80 ± 10,121,95.8 ± 8.5,81.9,129 ± 23,120,96.7 ± 21,102 ± 22,129 ± 8.6
CCN(CC)CCOC(=O)c1ccc(N)cc1 [Procaine],99.4 ± 4.1,122,105 ± 23,87,96.765 ± 0.018,102,88.1 ± 3.5,97.3 ± 23,95.2 ± 24
N[C@@H](CCC(=O)N[C@@H](CS)C(=O)NCC(=O)O)C(=O)O [L-Glutathione Reduced],103 ± 5.7,115,107 ± 4,85.3,104 ± 6.7,113,99.8 ± 5.5,98.6 ± 5,131 ± 2.4
COc1nc(C)cnc1NS(=O)(=O)c1cccnc1-c1ccc(-c2nnco2)cc1 [Zibotentan (ZD4054)],122 ± 15,116,105 ± 9.6,117,125 ± 12,125,97.9 ± 1.1,85.7 ± 3.5,139 ± 6.9
CCCNC1CCc2nc(N)sc2C1 (centres undefined) [Pramipexole],122 ± 25,111,113 ± 5.7,110,163 ± 2.5,151,114 ± 20,101.5 ± 0.41,100 ± 12
O=C(NCCO[N+](=O)[O-])c1cccnc1 [Nicorandil],81.9 ± 59,135,93.1 ± 9.9,89.3,151 ± 28,113,82.6 ± 8.1,120 ± 9.5,127 ± 5.8
Cl.NCCCC(N)(C(=O)O)C(F)F.O (racemic) [DL-α-Difluoromethylornithine (hydrochloride hydrate)],94.2 ± 12,94,92.3 ± 10,65.9,80.9 ± 5.2,99.2,85.3 ± 3.9,91.9 ± 5.5,97.1 ± 3.2
CC(C=CC1=C(C)CCCC1(C)C)=CC=CC(C)=CC(=O)O [Isotretinoin],139 ± 2,109,91.69 ± 0.3,122,119 ± 3.2,105,190 ± 2.4,91.5 ± 10,142.94 ± 0.0078
Cc1ccccc1C(OCCN(C)C)c1ccccc1.O=C(O)CC(O)(CC(=O)O)C(=O)O (centres undefined) [Orphenadrine Citrate],145 ± 33,130,104 ± 1.3,90.9,108 ± 15,138,68.3 ± 6.3,83.3 ± 17,100 ± 7.5
CS(=O)(=O)c1ccc(C(=O)Nc2ccc(Cl)c(-c3ccccn3)c2)c(Cl)c1 [GDC-0449 (Vismodegib)],109 ± 40,94.4,69.5 ± 20,104,105 ± 7.7,83.4,67.1 ± 1.8,111 ± 5.5,133 ± 2.4
CCC(=O)NCCC1CCc2ccc3c(c21)CCO3 (centres undefined) [Ramelteon],98.9 ± 7,113,94 ± 8.3,93,94 ± 20,81.6,80.6 ± 1.4,80.7 ± 9.9,103 ± 3.4
CCCC1CC(C(=O)NC(C(C)Cl)C2OC(SC)C(O)C(O)C2O)N(C)C1 (centres undefined) [Clindamycin],142 ± 42,124,83 ± 23,106,76.4 ± 12,122,96.8 ± 12,117 ± 13,116 ± 7.1
